We go through 40 molecules from PubChem BioAssay (EPA / NIEHS).

Activity calls are given as the source filed them. Rule for the calls: active = hit-call score of the fitted dose curve at least 0.9, where 1 is the maximum; inactive = score below 0.9.

Read-out in the test: MicroRNA 122 (MIR122), gene 406906
Description: LTEA_HepaRG_MIR122: Life Technologies and Expression Analysis (LTEA) Assay for MicroRNA 122 (MIR122) using HepaRG (AID 2283516). Conditions: mRNA level, 48 h; actives raise or lower the signal. On the procedure: LTEA_HepaRG is a cell based, multiplexed-readout assay that uses HepaRG, a human liver cell line, with measurements taken at 48 hours after chemical dosing on a 96-well plate.LTEA_HepaRG_MIR122 is one of 102 assay component(s) measured in the LTEA HepaRG cell culture assay. It is a marker of MicroRNA.Data from the assay component LTEA_HepaRG_MIR122 was analyzed into 1 endpoint. This assay endpoint, LTEA_HepaRG_MIR122, was analyzed with bidirectional fitting relative to DMSO as the negative control and baseline of activity. Using a type of inducible reporter, measures of mRNA induction for gain or loss-of-signal activity can be used to understand regulation of transcription factor activity. To generalize the intended target to other relatable targets, this assay endpoint is annotated to the microrna intended target family, where the subfamily is post-transcriptional regulation.
A total of 1060 chemcials from the ToxCast library were tested in eight-point concentration-response experiments. Cell culture and cytotoxicity assays were conducted at Thermo Fisher Scientific's Custom Services facility (Madison, WI). A single lot of human HepaRG cells (Thermo Fisher Scientific, Frederick, MD) was used for the cell culture experiments. 96-well format collagen type I coated plates of human HepaRG cells were prepared using established methods. Briefly, cryopreserved HepaRG cells were thawed, plated at a density of approximately 100,000 cells/well in HepaRG Thaw, Plate, and General Purpose media (HPRG770, Thermo Fisher Scientific), and incubated for 48 hours. 0.5% DMSO was selected as vehicle control to balance the requisite need of DMSO in HepaRG cultures to maintain differentiation (for example, baseline metabolism, proportions of hepatocytes vs. cholangiocytes), while enabling further hepatic receptor pathway activation (for example, PXR and CAR) in response to chemical exposure. 48 hours after plating, the culture medium was replaced with HepaRG Serum-Free Incudtion Media. Cells were exposed to each test chemical in duplicate and maintained in CO2 incubators for another 48 hours. Chemical plates were thawed to room temperature and 200x concentrations of treatment groups were prepared. 8-point conentration-reponse curves were made with the highest exposure at 100 uM, followed by half-log dilutions, all in 0.5% DMSO. Each test plate contained variouse controls, induction positive controls (1mM phenobarbital), cytotoxicity positive controls ([…] aflatoxin B1), vehicle controls (0.5% DMSO), and total lysis controls (0.5% DMSO). Cell morphology images were taken using an Essen IncuCyte FLR automated microscope, with six 96-well plates imaged in about 24 minutes. Images were captured and exported and JPEG files. Spent culture media was transfered to black-well plates for the LDH assay, and remaining media was sorted at -80 C for later use. Cells were treated with RLT buffer and frozen until shipped for gene expression analysis. Total RNA was isolated from the cell suspension in 75 uL of Buffer RLT (Qiagen, Germantown, MD 20874) by Quintiles/Expression Analysis (Durham, NC) using a custom isolation procedure. Total RNA from each plate well was transferred to a preamplification plate. Fluidigm's 96.96 Dynamic ArrayTM (Fluidigm, Amsterdam, the Netherlands) technology was used for gene expression analyses by quantitative reverse transcription polymerase chain reaction (qRT-PCR, performed by Quintiles/Expression Analysis, Durham, NC)89. Standard TaqManTM Assays (Applied Biosystems/ThermoFisher Scientific, Foster City, CA) were used to assess the expression of 93 genes selected based on their selectivity and sensitivity to important hepatic receptors known to be modulated by environmental chemicals; importance in human hepatocyte functionality; and hepatotoxicity. […]
For the molecule `CN=C=S`, the call was inactive.

Take `CNC(=O)N(C)c1nnc(C(C)(C)C)s1`: the result was inactive.

The term AC50 denotes the midpoint of the concentration-response curve, whichever way the signal moves. `CCOP(=O)(OCC)Oc1nc(Cl)c(Cl)cc1Cl`: the AC50 was 87.7 µM (active).

Take `CCOc1nc(C(Cl)(Cl)Cl)ns1`: the AC50 was 0.682 µM (active).

For the molecule `COc1ccc(-c2ccccc2)cc1NNC(=O)OC(C)C`, the molecule was classed as inactive.

In the case of `OC(c1ccc(Cl)cc1)(c1ccc(Cl)cc1)C(Cl)(Cl)Cl`, the AC50 was 64.9 µM (active).

Turning to `O=C(O)c1c(Cl)ccc2cc(Cl)cnc12`, the molecule was classed as inactive.

On to `CC(C)Nc1nc(Cl)nc(NC(C)C)n1`, for which the outcome was inactive.

With `COP(=O)(OC)O/C(C)=C/C(=O)N(C)C`, the result was inactive.

Regarding `CC1(C)CCC(=Cc2ccc(Cl)cc2)C1(O)Cn1cncn1` (stereo not given), the molecule was classed as inactive.

As for `CN/C(=N\[N+](=O)[O-])NCc1cnc(Cl)s1`, the molecule was called inactive.

As for `CC1(C)C(C(=O)OC(C#N)c2cccc(Oc3ccccc3)c2)C1(C)C` (stereo not given), the molecule was called inactive.

With `COP(=S)(OC)SCn1nnc2ccccc2c1=O`, the molecule was called inactive.

For `CCCCC(C#N)(Cn1cncn1)c1ccc(Cl)cc1` (stereo not given), the outcome was inactive.

In the case of `CCN(CC)c1nc(C)cc(OP(=S)(OC)OC)n1`, the molecule was classed as inactive.

On to `CCNP(=S)(OC)O/C(C)=C/C(=O)OC(C)C` (stereo not given), for which the result was inactive.

Consider `CC(C)NC(=O)N1CC(=O)N(c2cc(Cl)cc(Cl)c2)C1=O`, for which the outcome was inactive.

Regarding `COc1cc(Cl)c(OC)cc1Cl`, the call was inactive.

For `CCOc1nc(F)cc2nc(S(=O)(=O)Nc3c(Cl)cccc3Cl)nn12`, the molecule was called inactive.

As to `N#CN=C1SCCN1Cc1ccc(Cl)nc1`, the outcome was inactive.

Turning to `Clc1nc(Cl)nc(Nc2ccccc2Cl)n1`, the call was inactive.

For `CS(=O)(=O)c1ccc(C(=O)C2C(=O)CCCC2=O)c([N+](=O)[O-])c1`, the result was inactive.

With `Nc1c(Cl)c(F)nc(OCC(=O)O)c1Cl`, the molecule was called inactive.

In the case of `O=P(O)(O)CCCl`, the outcome was inactive.

As to `CC1(C)C(C=C(Cl)Cl)C1C(=O)OC(C#N)c1cccc(Oc2ccccc2)c1` (stereo not given), the call was inactive.

In the case of `Clc1cccc(C(Cl)(Cl)Cl)n1`, the call was inactive.

Consider `CCCC(=NOCC)C1=C(O)CC(CC(C)SCC)CC1=O` (stereo not given), for which the result was inactive.

Take `CCOP(=S)(OCC)Oc1nc(Cl)n(C(C)C)n1`: the outcome was inactive.

`COCC(=O)N(c1c(C)cccc1C)C(C)C(=O)OC` (stereo not given): the molecule was classed as inactive.

As for `N#Cc1c[nH]cc1-c1cccc2c1OC(F)(F)O2`, the molecule was classed as inactive.

For the molecule `CO/N=C(/C1=NOCCO1)c1ccccc1Oc1ncnc(Oc2ccccc2Cl)c1F`, the AC50 is 26.4 µM (active).

Consider `Cc1cnc(C2=NC(C)(C(C)C)C(=O)N2)c(C(=O)O)c1` (stereo not given), for which the call was inactive.

On to `O=C(Nc1ccccc1-c1ccc(Cl)cc1)c1cccnc1Cl`, for which the result was inactive.

Turning to `COC(=O)N(C(=O)N1CO[C@@]2(C(=O)OC)Cc3cc(Cl)ccc3C2=N1)c1ccc(OC(F)(F)F)cc1`, the AC50 was 40 µM (active).

Take `COCc1cnc(C2=NC(C)(C(C)C)C(=O)N2)c(C(=O)O)c1` (stereo not given): the call was inactive.

Take `CNC(=O)Oc1cccc2ccccc12`: the molecule was called inactive.

Regarding `Cc1ccc(N=CN(C)C=Nc2ccc(C)cc2C)c(C)c1`, the molecule was called inactive.

Turning to `C=C(C)CN(CC)c1c([N+](=O)[O-])cc(C(F)(F)F)cc1[N+](=O)[O-]`, the call was inactive.

As for `Cn1c(-c2ccccc2)cc(-c2ccccc2)[n+]1C`, the AC50 was 28.7 µM (active).

For `CCCCOCN(C(=O)CCl)c1c(CC)cccc1CC`, the call was inactive.
